# According to PubChem BioAssay (EPA / NIEHS):
# Inconclusive results are not listed. Active and inactive are the calls of the source. The calls were made as follows: active = hit-call score of the fitted dose curve at least 0.9, where 1 is the maximum; inconclusive = response in the unintended direction; inactive = score below 0.9.
# Molecular target: human Retinoic Acid Receptor beta (RARb), RARB (gene 5915) (UniProt P10826)
# Assay: ATG_RARb_TRANS: Attagene TRANS-FACTORIAL HepG2 Assay for human Retinoic Acid Receptor beta (AID 2283004)
# Protocol: ATG_TRANS is a cell-based, multiplexed-readout assay that uses HepG2, a human liver cell line, with measurements taken at 24 hours after chemical dosing in a 24-well plate.ATG_RARb_TRANS is one of 30 assay component(s) measured or calculated from the ATG_TRANS assay. It is designed to make measurements of mRNA induction, a form of inducible reporter, as detected with fluorescence intensity signals by Reverse transcription polymerase chain reaction (RT-PCR) and Capillary electrophoresis technology.Data from the assay component ATG_RARb_TRANS was analyzed into 1 assay endpoint. This assay endpoint, ATG_RARb_TRANS, was analyzed in the positive analysis fitting direction relative to DMSO as the negative control and baseline of activity. Using a type of inducible reporter, measures of mRNA for gain-of-signal activity can be used to understand the reporter gene at the transcription factor-level as they relate to the gene RARB. Furthermore, this assay endpoint can be referred to as a primary readout, because this assay has produced multiple assay endpoints where this one serves a reporter gene function. To generalize the intended target to other relatable targets, this assay endpoint is annotated to the nuclear receptor intended target family, where the subfamily is non-steroidal.
# Human liver HepG2 cells are transiently transfected with multiple reporter transcription units (MRTUs) in 6-well plates using FuGene 6 reagent (Roche; 3 ml FuGene/1 mg DNA). The MRTU constructs are regulated by a cis-regulating element (promoter). […] A major difference between the CIS and TRANS system is that in CIS activities of endogenous TFs are measured, whereas the TRANS assay evaluates changes in activities of exogenous, chimeric NR-Gal4 proteins. […] At the end of 24 hour incubation, total RNA was isolated using TriZol reagent (Invitrogen). The isolated RNA is then reverse-transcribed using oligo(dT) primer and Mo-MLV reverse transcriptase (Invitrogen) with DNAse I (Ambion) treatment for 30 min. The one-tenth of the produced cDNA was amplified by PCR using Taq DNA polymerase (Invitrogen) and two reporter sequence-specific primers. The PCR products were fluorescently labeled by primer extension with 6-arboxyfluorescein (6-FAM) 5'-labeled reporter sequence-specific primer (2 min at 95 C, 20 s at 68 C and 10 min at 72 C) and these products were digested with 5U of HpaI (New England Biolabs) for 2h at 37 C. The fragments were purified using Qiaquick PCR columns (Qiagen), analyzed on an ABI 3130xL genetic analyzer (Applied Biosystems) with peak positions identified by using a set of X-rhodamine (ROX)-labeled MapMarker1000 molecular weight standards (BioVentures). The raw capillary electrophoresis data was processed using Attagraph software (Attagene).
# human Retinoic Acid Receptor beta (RARb), RARB (gene 5915), sequence (P10826 whole entry, looked up): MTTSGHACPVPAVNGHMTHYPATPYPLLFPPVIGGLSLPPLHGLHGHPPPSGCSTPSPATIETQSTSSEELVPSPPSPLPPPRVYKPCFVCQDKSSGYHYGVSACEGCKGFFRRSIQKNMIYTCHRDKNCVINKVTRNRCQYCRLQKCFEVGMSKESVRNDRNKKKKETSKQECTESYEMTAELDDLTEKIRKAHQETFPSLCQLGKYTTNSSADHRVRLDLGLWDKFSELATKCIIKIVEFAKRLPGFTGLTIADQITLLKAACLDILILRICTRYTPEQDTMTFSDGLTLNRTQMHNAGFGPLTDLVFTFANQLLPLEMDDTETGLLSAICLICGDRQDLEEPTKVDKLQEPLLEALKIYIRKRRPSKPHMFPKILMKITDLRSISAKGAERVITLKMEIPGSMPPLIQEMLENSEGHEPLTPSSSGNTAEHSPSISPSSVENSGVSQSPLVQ
row,Structure (SMILES),outcome
1,NCCO,inactive
2,Oc1ccc2ccccc2c1N=Nc1ccccc1,inactive
3,COc1ccc(C)cc1N,inactive
4,Nc1ccc2c(c1)C(=O)c1ccccc1C2=O,inactive
5,NCC1(Cc2noc(=O)[nH]2)CCCCC1,inactive
6,CC(=O)OCCOCCOCCOC(C)=O,inactive
7,Nc1ccccc1N,inactive
8,O=[N+]([O-])C(CO)(CO)CO,inactive
9,COCCOCCOC,inactive
10,CCCCCCCCCCCCCCCC,inactive
11,Cc1ccc2ncccc2c1,inactive
12,Cc1ccc(C)c(O)c1C,inactive
13,Cc1oc(-c2ccccc2)nc1CCOc1cccc2c1ccn2CCC(=O)O,inactive
14,CC(C)c1ccc(C(=O)N=C(N)N)cc1S(C)(=O)=O,inactive
15,CCCCC(CC)COC(=O)CC(C(=O)OCC(CC)CCCC)S(=O)(=O)O (stereo not drawn),inactive
16,CCCCCCC(=O)OCC,inactive
17,CN1CCCC1=O,inactive
18,CCCCCCCCCCO,inactive
19,Nc1nc(N)c2nc(CNc3ccc(C(=O)N[C@@H](CCC(=O)O)C(=O)O)cc3)cnc2n1,inactive
20,Cc1cccc(Nc2cc(Cl)nc(SCC(=O)O)n2)c1C,inactive
21,Cc1ccc(C(C)C)c(O)c1,inactive
22,CCOC(=O)CCC(=O)OCC,inactive
23,CC(C)(C)c1cc(O)c(C(C)(C)C)cc1O,inactive
24,CC(=O)Oc1ccccc1C(=O)O,inactive
25,Cc1ccc(C)c(C)c1,inactive
26,COCCOC[C@H](CC1(C(=O)NC2CCC(C(=O)O)CC2)CCCC1)C(=O)Oc1ccc2c(c1)CCC2 (stereo partly drawn),inactive
27,CC=Cc1ccc(O)c(OC)c1,inactive
28,CC1=C(/C=C/C(C)=C/C=C/C(C)=C/CO)C(C)(C)CCC1,inactive
